Data as given in article PMC8136818, “Evolving origin-of-transfer sequences on staphylococcal conjugative and mobilizable plasmids—who’s mimicking whom?”.

T1: SmpO45 (Staphylococcus aureus plasmid pWBG745, UniProt UPI0001BEA8D3 1-84)
T1 sequence: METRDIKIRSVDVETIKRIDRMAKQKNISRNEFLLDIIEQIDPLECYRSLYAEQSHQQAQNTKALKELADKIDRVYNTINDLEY

T2: SmpO408 (Staphylococcus aureus M0408)
T2 chain: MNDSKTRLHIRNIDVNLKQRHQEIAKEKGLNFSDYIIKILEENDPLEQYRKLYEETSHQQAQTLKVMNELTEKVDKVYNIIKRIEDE

T3: SmpOSep (Staphylococcus epidermidis VCU120)
T3 chain: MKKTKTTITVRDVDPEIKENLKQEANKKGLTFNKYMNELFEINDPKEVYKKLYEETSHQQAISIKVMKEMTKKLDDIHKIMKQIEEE

T4: SmpOUNa (plasmid pC02)
T4 chain: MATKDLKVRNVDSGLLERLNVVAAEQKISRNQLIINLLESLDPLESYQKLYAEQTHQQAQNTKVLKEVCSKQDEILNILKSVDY

T5: SmpO49-F7K (Staphylococcus aureus plasmid pWBG749, UniProt UPI0001BEA96A 1-84, F7K)
T5 sequence: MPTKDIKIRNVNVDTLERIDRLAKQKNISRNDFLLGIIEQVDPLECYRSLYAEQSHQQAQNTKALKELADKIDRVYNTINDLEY

B1: ossA45-12 (dsDNA)
DNA 1: ATTGTGGGGTCTCTTT
DNA 2: AAAGAGACCCCACAAT
B2: OT45.10 (dsDNA)
DNA 1: CCCCATAAAATATGGGGTCATATTTCCCTT
DNA 2: AAGGGAAATATGACCCCATATTTTATGGGG
B3: ossA45-9 (dsDNA)
DNA 1: ATTGTGGGCTCACTTT
DNA 2: AAAGTGAGCCCACAAT
B4: OT45.3 (dsDNA)
DNA 1: GACACTATAGTTTATTGTGGGGTCACTTTA
DNA 2: TAAAGTGACCCCACAATAAACTATAGTGTC
B5: OT45.11 (dsDNA)
DNA 1: TATGGGGTCATATTTCCCTTATGCTCTTAC
DNA 2: GTAAGAGCATAAGGGAAATATGACCCCATA
B6: ossA45-5 (dsDNA)
DNA 1: ATTGAGGGGTCACTTT
DNA 2: AAAGTGACCCCTCAAT
B7: ossB408 (dsDNA)
DNA 1: TAATAGGTGGCAAATT
DNA 2: AATTTGCCACCTATTA
B8: ossBUNa (dsDNA)
DNA 1: AAAATGGGTACATATT
DNA 2: AATATGTACCCATTTT
B9: ossB45 (dsDNA)
DNA 1: AATATGGGGTCATATT
DNA 2: AATATGACCCCATATT
B10: ossA45-1 (dsDNA)
DNA 1: TTTGTGGGGTCACTTT
DNA 2: AAAGTGACCCCACAAA
B11: ossA45-3 (dsDNA)
DNA 1: ATAGTGGGGTCACTTT
DNA 2: AAAGTGACCCCACTAT
B12: OT45.4 (dsDNA)
DNA 1: TTTATTGTGGGGTCACTTTAAATTCTTTAA
DNA 2: TTAAAGAATTTAAAGTGACCCCACAATAAA
B13: ossA45 C11G (dsDNA)
DNA 1: ATTGTGGGGTGACTTT
DNA 2: AAAGTCACCCCACAAT
B14: ossA45-4 (dsDNA)
DNA 1: ATTCTGGGGTCACTTT
DNA 2: AAAGTGACCCCAGAAT
B15: OT45.9 (dsDNA)
DNA 1: TTGCCAGCCACCCCATAAAATATGGGGTCA
DNA 2: TGACCCCATATTTTATGGGGTGGCTGGCAA
B16: ossA45-2 (dsDNA)
DNA 1: AATGTGGGGTCACTTT
DNA 2: AAAGTGACCCCACATT
B17: ossA45 (dsDNA)
DNA 1: ATTGTGGGGTCACTTT
DNA 2: AAAGTGACCCCACAAT
B18: ossA45-10 (dsDNA)
DNA 1: ATTGTGGGGACACTTT
DNA 2: AAAGTGTCCCCACAAT
B19: ossAUNa (dsDNA)
DNA 1: GTGACCCCCATAAGAT
DNA 2: ATCTTATGGGGGTCAC
B20: OT45.5 (dsDNA)
DNA 1: GGTCACTTTAAATTCTTTAAAACCCTTGAA
DNA 2: TTCAAGGGTTTTAAAGAATTTAAAGTGACC

These binders were tested against T1, SmpO45 (assay: SPR (ReDCaT); 300 mM NaCl; 10 mM HEPES, 3 mM EDTA, 0.05% Tween 20, NaCl 150 mM (SmpO49 screens), 300 mM (SmpO45, SmpO408, SmpOUNa screens) or 250 mM (Table S4); pH and temperature not stated; protein 1 uM; high values mean tight binding). Details: protein: recombinant; tags: His6-TEV, cleaved; chain copies: 4.
How it was run: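 The running buffer was 10 mM HEPES, 300 mM NaCl, 3 mM EDTA, 0.05% Tween 20, and protein at 1 μM was injected at 30 μl/min for 60 s contact and 60 s dissociation. The protein had been expressed in E. coli BL21(DE3)pLysS, cleaved of its tag, and purified by nickel-affinity and size-exclusion chromatography. OriT oligonucleotides were captured at 1 μM on Fc2 of a Biacore T200 SA chip by reusable DNA capture, and a linker was captured on Fc1. Values are DNA binding expressed as %Rmax.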

Row | Binder | binding signal
1 | B1 | 7.81 ± 0.57 %Rmax
2 | B2 | 31.8 ± 2.19 %Rmax
3 | B3 | 0.616 ± 0.0355 %Rmax
4 | B4 | 29.5 ± 1.43 %Rmax
5 | B5 | 21.2 ± 1.26 %Rmax
6 | B6 | 13.5 ± 0.663 %Rmax
7 | B10 | 42.58 ± 0.128 %Rmax
8 | B11 | 31.73 ± 0.268 %Rmax
9 | B12 | 29.4 ± 1.33 %Rmax
10 | B13 | 0.641 ± 0.0361 %Rmax
11 | B14 | 33.4 ± 0.753 %Rmax
12 | B15 | 0.769 ± 0.108 %Rmax
13 | B16 | 32.56 ± 0.0519 %Rmax
14 | B17 | 36.5 ± 3.64 %Rmax
15 | B18 | 6.42 ± 0.416 %Rmax
16 | B20 | 17.8 ± 1.2 %Rmax

These binders were tested against T1, SmpO45 (assay: SPR (ReDCaT); 250 mM NaCl; 10 mM HEPES, 3 mM EDTA, 0.05% Tween 20, NaCl 150 mM (SmpO49 screens), 300 mM (SmpO45, SmpO408, SmpOUNa screens) or 250 mM (Table S4); pH and temperature not stated; protein 1 uM; high values mean tight binding). Details: protein: recombinant; tags: His6-TEV, cleaved; chain copies: 4.

Row | Binder | binding signal
17 | B7 | 0.4 %Rmax
18 | B8 | 0.8 %Rmax
19 | B9 | 21.6 %Rmax
20 | B17 | 37.5 %Rmax
21 | B19 | 1.6 %Rmax

Target: T2, SmpO408
Experiment: as above
Details: protein: recombinant; tags: His6-TEV, cleaved; chain copies: 4

Row | Binder | binding signal
22 | B7 | 34.2 %Rmax
23 | B9 | 0.9 %Rmax
24 | B17 | 10.7 %Rmax
25 | B19 | 2.9 %Rmax

Target: T3, SmpOSep
Experiment: as above
Details: protein: recombinant; tags: His6-TEV, cleaved; chain copies: 4

Row | Binder | binding signal
26 | B8 | 1.5 %Rmax
27 | B9 | 0.5 %Rmax
28 | B17 | 2.9 %Rmax

Target: T4, SmpOUNa
Experiment: as above
Details: protein: recombinant; tags: His6-TEV, cleaved; chain copies: 4

Row | Binder | binding signal
29 | B9 | 1.4 %Rmax
30 | B17 | 7.1 %Rmax
31 | B19 | 12.4 %Rmax

Each binder was assayed against T5, SmpO49-F7K in the same assay as above. Details: protein: recombinant; tags: His6-TEV, cleaved; chain copies: 4.

Row | Binder | binding signal
32 | B9 | 26.1 %Rmax
33 | B17 | 31.3 %Rmax
34 | B19 | 3.5 %Rmax
